# Screening results (PubChem BioAssay)
# This is a sample that favours compounds with a hit; in the whole collection about 19% have one here.
# TDP1 cell CPT – qHTS for Inhibitors of human tyrosyl-DNA phosphodiesterase 1 (TDP1): qHTS in cells in presence of CPT. Potency, µM (top dose mostly 46.2 µM), for inactives: top-dose activity change, negative = growth inhibition, most hits filed as inhibitors. 12% of 420,000 active. chicken DT40 Tdp1-/-;hTDP1 cells + 20 nM CPT, ATP luminescence, 48 h; note: potency is the fitted concentration of half-maximal effect; nearly all actives have a fitted effect of over 55% in size
#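 Cell growth measured by CellTiter-Glo luminescence after a minimum 48 h, 37 C compound exposure with 20 nM CPT in Tdp1-knockout DT40 cells stably expressing hTDP1, seeded 400/well; qHTS titration format.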
# HT1080 IDH1KD tx – qHTS for induction of synthetic lethality in tumor cells producing 2HG: qHTS for the HT-1080-IDH1KD cell line; HT-1080 IDH1 knockdown viability, ATP luminescence, 48 h; Potency, µM (series often up to 46.1 µM), without a hit: top-dose activity, negative = toxicity, actives largely listed as cytotoxic; 2% of 360,000 active; AID 686971, 2013;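 note: potency is the fitted concentration of half-maximal effect; 0% = DMSO wells and -100% = cell-free medium wells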
#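 In this qHTS, HT-1080 cells depleted of IDH1 are exposed for 48 h at 37 °C to compound titrations. Toxicity is scored from CellTiter-Glo luminescence, with DMSO as full viability and medium alone as none.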
# TDP1 cell noCPT – qHTS for Inhibitors of human tyrosyl-DNA phosphodiesterase 1 (TDP1): qHTS in cells in absence of CPT. DT40 Tdp1-/- hTDP1 cells, no CPT, ATP luminescence, 48 h. Potency, µM (titrated, usually from 46.2 µM), without a hit: at the top dose activity change, negative = growth inhibition, usual class: inhibitors. 15% of 420,000 active; note: potency is the fitted concentration of half-maximal effect; nearly all actives have a fitted effect of over 55% in size
#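 DT40 Tdp1-/-;hTDP1 cells, no CPT (DMSO vehicle only), 400 cells/well; compounds pin-transferred; ≥48 hr, 37 °C; CellTiter-Glo 30 min RT dark, luminescence read.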
# HT1080-NT tox – qHTS for induction of synthetic lethality in tumor cells producing 2HG: qHTS for the HT-1080-NT fibrosarcoma cell line. HT-1080-NT fibrosarcoma viability, CellTiter-Glo ATP luminescence, 48 h. 1.6% of 360,000 active. AID 686970, 2013. Potency, µM (doses to about 46.1 µM), inactives show top-dose activity, negative = less viability, hits mostly cytotoxic;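 note: NT is the 2HG producing partner of a matched IDH1 knockdown line; potency is the fitted concentration of half-maximal effect; 0% = DMSO-treated cells and -100% = media-only wells without cells; nearly all actives have a fitted effect of over 55% in size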
#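 Viability of the 2HG-overproducing fibrosarcoma line after 48 hours of compound exposure at 37 degrees C was determined by luminescence with CellTiter-Glo, and concentration-effect curves were then fitted and categorized.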
# IL1B secr inh – qHTS for Inhibitors of Inflammasome Signaling: IL-1-beta AlphaLISA Primary Screen; THP-1 LPS/ATP IL-1B secretion, AlphaLISA, 16 h; hits give low values; activity change, % at 57.5 µM; 4.7% of 360,000 active; AID 743279, 2014; in the data active = activity change below about -50%; inconclusive = mostly about -30% to -49%
#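 THP-1 cells pretreated 1 hr with compounds (up to 57.5 uM final), then stimulated with LPS (250 ng/mL final) plus ATP (1.25 mM final); secreted IL-1B measured by AlphaLISA after 16 hr, decreased signal indicating inhibition.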
# ELG1 repair inh – qHTS screen for small molecules that inhibit ELG1-dependent DNA repair in human embryonic kidney (HEK293T) cells expressing luciferase-tagged ELG1; Potency, µM (titrated, usually from 46.1 µM), without a hit: top-dose activity change, negative = inhibition, hits mostly inhibitors; 2.3% of 330,000 active; HEK293T ELG1-luciferase reporter, luminescence, 16 h; DNA damage induced by 5-fluorouridine; note: potency is the fitted concentration of half-maximal effect; nearly all actives have a fitted effect of over 55% in size
#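 In this reporter screen, reduction of luminescence relative to DMSO vehicle indicated activity. Compounds and 5-fluorouridine were added together to 2,000 cells per well, incubated for 16 hr at 37 °C, then developed with ONE-Glo.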
# * marks the source's active call; other numbers are inactive results; i = inactive; ? = inconclusive; / = no result shown; [ ] = dose if it differs, or a comment. Unless noted, calls come from the whole dose curve; as a rule, active = well fitted curve in the direction sought with a large enough effect; inconclusive = small, poorly fitted or top-dose-only effect, or another doubt; inactive = no such curve, though single readings can be large; an effect the other way counts as inactive or inconclusive. Unless noted, % is set by controls: 0 for no effect and ±100 for the full control effect.
SMILES,TDP1 cell CPT,HT1080 IDH1KD tx,TDP1 cell noCPT,HT1080-NT tox,IL1B secr inh,ELG1 repair inh
C=CC[C@H](CC(=O)NCCO)C(=O)N[C@H](COC(=O)[C@@H](CC=C)CC(=O)OC(C)(C)C)Cc1ccccc1,-18%,-5%,?,-1%,8,-12%
Cc1cccc(NC(=O)c2cc(-c3ccc(C)s3)nc3ccccc23)n1,18µM*,?,13µM*,?,-9,6.5µM*
CC(/C=C1\SC(=S)N(NC(=O)c2ccc(O)cc2)C1=O)=C\c1ccccc1,-17%,4%,4%,-3%,-76*,?
COc1cccc(NC(=O)Cn2cc(C(=O)c3ccc(F)cc3)c(=O)c3cc(OC)ccc32)c1,-2%,/,-16%,/,/,/
O=S(=O)(c1ccc(Cl)cc1)c1snnc1-c1ccccc1,5.2µM*,7.3µM*,4.1µM*,12µM*,-115*,?
CN(C)S(=O)(=O)N1CCN(CC(=O)Nc2ccc(Br)cc2)CC1,-13%,0%,-3%,7%,50,19%
COc1ccc(Cn2c(=O)c3cccnc3n(CC(=O)Nc3ccc(C)c(F)c3)c2=O)cc1,-17%,/,?,/,/,/
CC(=O)c1ccc(N2CCN(C(=O)C(=O)c3cn(CC(=O)N4CCCCCC4)c4ccccc34)CC2)cc1,23µM*,-1%,13µM*,3%,i,-10%
c1ccn(-c2ncnc3sc4c(c23)CCCC4)c1,-15%,-4%[9.24 µM],-29%,-14%,14,-5%
O=C(Nc1sc2c(c1C(=O)NCC1CCCO1)CCC2)c1cc(=O)c2ccccc2o1 (stereo unspecified),-24%,/,?,/,/,/
O=C(Nc1ccccn1)c1cc(-c2ccc(Cl)s2)nc2ccccc12,?,-19%,?,-18%,12,?
COc1cccc(NC(=O)N2CCN3CCCCC3C2)c1 (stereo unspecified),-18%,/,2%,/,/,/
O=C(NCc1ccc(Cl)cc1)c1cnc2sc(N3CCOCC3)nn2c1=O,?,/,-27%,/,/,/
CCOC(=O)c1ccccc1NC(=O)CSc1ccc(-c2ccccn2)nn1,3.7µM*,-26%,?,-14%,149,2%
Cc1cccc(Cn2cccc2CNS(=O)(=O)c2ccccc2F)c1,-19%,/,?,/,/,/
CCc1ccc(/C=C2/Sc3ccccc3N(CC(=O)NCC3CCCO3)C2=O)cc1 (stereo unspecified),?,?,?,-16%,-6,13µM*
CC(=O)N1CCN(c2ccc(Oc3ncnc4sccc34)cc2)CC1,-25%,-14%,-23%,2%,-28,21µM*
CCSc1nnc(C(C)NS(=O)(=O)c2cccc(Cl)c2C)n1C (stereo unspecified),-1%[9.04 µM],/,-1%,/,/,/
Cc1ccc(-c2nc3c4ccccc4ccn3c2Cc2ccccc2)cc1,?,-13%,?,-4%,59,/
Cc1ccsc1C(=O)OC(C)C(=O)Nc1ccc(Cl)cn1 (stereo unspecified),?,-2%,26µM*,9%,0,-1%
COc1cccc(-c2csc(NC(C)=O)n2)c1,-1%,16%,-3%,7%,-14,?
COc1ccc(C2(C)NC(=O)N(CC(=O)Nc3c(C)n(C)n(-c4ccccc4)c3=O)C2=O)cc1 (stereo unspecified),15%,3%,4%,-1%,26,?
O=C(O)c1ccc(CS(=O)(=O)c2c(Cl)cccc2Cl)o1,12%,8%,-1%,7%,17,0%
COCC(=O)Nc1cc(C(=O)N2CCN(C3CCCC3)C(=O)C2)c2c(c1)nc(-c1ccncc1)n2C,-6%[9.04 µM],/,-9%,/,/,/
O=C(OCC(=O)N1CCN(C(=O)c2ccco2)CC1)c1ccccc1OCc1ccccc1,-2%,1%,-8%,1%,-16,-18%
SMILES,TDP1 cell CPT,HT1080 IDH1KD tx,TDP1 cell noCPT,HT1080-NT tox,IL1B secr inh,ELG1 repair inh
O=C(Nc1ccc(Oc2ccccc2)cc1)c1ccc(F)c(S(=O)(=O)N2CCN(c3ccccc3F)CC2)c1,5.8µM*,/,4.6µM*,/,/,/
COc1ccc2c(c1)c(C(=O)N/N=C/c1ccccc1Cl)c(C)n2C,21µM*,4%,8.2µM*,-2%,-19,-16%
CCN(CC)c1ccc(/C=C2\C(=O)N(c3nnc(C)c(=O)[nH]3)N=C2C)cc1,13µM*,?,18µM*,?,-98*,?
Cc1ccc(C(=O)N2CCCC2)cc1S(=O)(=O)Nc1cccc(C)c1C,-2%,-8%,?,10%,3,-11%
O=C(NC(=S)N1CCN(c2ccc(F)cc2)CC1)C12CC3CC(CC(C3)C1)C2,?,14%,?,-1%,-2,?
COc1ccc(C2C(C(=O)Nc3cc(OC)c(OC)c(OC)c3)c3ccccc3C(=O)N2C)cc1 (stereo unspecified),1.5µM*,1.5µM*,1.8µM*,1.5µM*,95,-24%
CCN1C(=O)[C@H]2[C@@H](c3ccc(-c4ccc(OC)cc4)c(OC)c3)N[C@@](CC(C)C)(C(=O)OC)[C@H]2C1=O,?,-3%,?,7%,-5,13%
O=C(NNS(=O)(=O)c1ccc(F)cc1F)C1Cc2c(ccc3ccccc23)O1 (stereo unspecified),18µM*,-1%,18µM*,-1%,39,-5%
Cc1ccc(-c2cc(C(=O)NCCc3ccccc3)c3ccccc3n2)cc1C,21µM*,/,?,/,/,/
Cc1ccc(S(=O)(=O)Nc2cccc(C(=O)NCC(c3ccco3)N3CCCC3)c2)cc1F (stereo unspecified),?,-5%,?,?,-27,-1%
Cc1csc(NC(=O)c2nc(-c3ccccc3)n(-c3ccccc3)n2)n1,?,14%,?,4%,?,15µM*
Cc1n[nH]c(C)c1CCCCOc1ccccc1F,-28%,-17%,?,-6%,?,2%
CN(C)CCCNC(=S)NCC(c1ccc(Cl)cc1Cl)c1c[nH]c2ccccc12 (stereo unspecified),?,16µM*,?,21µM*,-104*,?
CCOc1ccc2nc(NC(=O)c3cccc(-c4cc5ccccc5oc4=O)c3)sc2c1,?,16µM*,23µM*,13µM*,-20,1%
CN(C)S(=O)(=O)c1ccc(C(=O)Nc2nnc(Cc3ccccc3)s2)cc1,6%,23µM*,-1%,?,-1,9%
Cc1ccc(NC(=S)NCc2ccc(F)cc2)cc1,?,-2%,26µM*,-3%,-4,/
Cn1c(=O)c2cc(NC(=O)NCc3ccccc3)ccc2n1C/C=C/c1ccccc1,7.3µM*,8.2µM*,7.3µM*,8.2µM*,0,/
